Compounds without any hit were thinned out: in the full panel of roughly 83,000, 20% have a hit.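 Assay: single dose, 48 h. Readout: percent growth (0 = no net growth; negative = cell death). Active: <10.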 A number with no mark means an inactive call. Activity calls are given as the source filed them.
Columns and labels:
Assay in all cases: NCI-60 one-dose screen, 48 h (100 = growth as untreated, 0 = no growth, -100 = all killed)
Details in all cases: 10 µM unless noted
HCT-15 colon = test system: HCT-15 colon
HT29 colon = test system: HT29 colon
SNB-75 CNS = test system: SNB-75 CNS
SNB-19 CNS = test system: SNB-19 CNS
U251 CNS = test system: U251 CNS
PC-3 prostate = test system: PC-3 prostate
SK-MEL-5 melanoma = test system: SK-MEL-5 melanoma
UACC-62 melanoma = test system: UACC-62 melanoma
LOX IMVI melanoma = test system: LOX IMVI melanoma
SK-MEL-28 melanoma = test system: SK-MEL-28 melanoma
SK-MEL-2 melanoma = test system: SK-MEL-2 melanoma
EKVX NSCLC = test system: EKVX NSCLC
SN12C renal = test system: SN12C renal
UO-31 renal = test system: UO-31 renal
TK-10 renal = test system: TK-10 renal
ACHN renal = test system: ACHN renal
A498 renal = test system: A498 renal
CCRF-CEM leukemia = test system: CCRF-CEM leukemia
MOLT-4 leukemia = test system: MOLT-4 leukemia
CAKI-1 renal = test system: CAKI-1 renal

SMILES | growth (HCT-15 colon) | growth (HT29 colon) | growth (SNB-75 CNS) | growth (SNB-19 CNS) [%] | growth (U251 CNS) | growth (PC-3 prostate) | growth (SK-MEL-5 melanoma) | growth (UACC-62 melanoma) | growth (LOX IMVI melanoma) | growth (SK-MEL-28 melanoma) | growth (SK-MEL-2 melanoma) | growth (EKVX NSCLC) | growth (SN12C renal) | growth (UO-31 renal) | growth (TK-10 renal) | growth (ACHN renal) | growth (A498 renal) | growth (CCRF-CEM leukemia) | growth (MOLT-4 leukemia) | growth (CAKI-1 renal)
O=C(Nc1ccc(Cl)cc1F)c1cc(Cl)ccc1O | -4.97% (active) | 19.5% | -6.93% (active) | 13.6 | 9.73% (active) | 0.161% (active) | -90.5% (active) | -41.2% (active) | -18.9% (active) | -3.71% (active) | -28.3% (active) | 5.1% (active) | -11% (active) | -14.6% (active) | 15.6% | -1.72% (active) | -51.8% (active) | 15.8% | -42.4% (active) | –
C[N+]1=C(/C=C/c2ccc(O)c3ncccc23)C(C)(C)c2ccccc21 | 25% | 96.9% | 30.8% | 27.9 | 17.1% | 71.2% | 1.13% (active) | 39.2% | 40.4% | 51.5% | 44.9% | 58.7% | 42.7% | 30.6% | 97.1% | – | 101% | 75.8% | 56.1% | 25.7%
CCCCn1c(-c2ccc(C(=O)O/N=C(\N)c3ccc(OC)cc3)cc2)nc(-c2ccccc2)c1-c1ccccc1 | -47.5% (active) | 21.8% | -31.1% (active) | 23.9 | -52.6% (active) | -7.41% (active) | 41.8% | 29.1% | -93.1% (active) | 47% | 52.6% | -79.2% (active) | -62.7% (active) | -93.7% (active) | -78.8% (active) | -97.9% (active) | 20.9% | -48.7% (active) | -39.7% (active) | –
COc1c(C2CC(=O)Nc3c2c(C)nn3-c2nc3ccccc3[nH]2)cc2c(c1OC)OCO2 (stereo not drawn) | 37.2% | 20.5% | 44.2% | 49.6 | 31.5% | 48.4% | 31.9% | 55.2% | 46.7% | 44.2% | 29.6% | 58% | 68.8% | 45.4% | 66.9% | 55.8% | 22.6% | 11.3% | -12.7% (active) | –
O=c1c2cccc(Cl)c2sc2c(NCCCNCCO)nc3ccccc3c12 | -24.3% (active) | -51.7% (active) | 51.9% | 45.7 | 10.8% | 41.8% | 81.8% | 66.2% | -93.1% (active) | 72.1% | – | 53.9% | 39.1% | 12.5% | 39.1% | 10.3% | 10.8% | -14.6% (active) | -40.3% (active) | -46.9% (active)
COc1cc(CNS(=O)(=O)c2ccc(C)cc2)ccc1OCc1cn(-c2ccccc2)nn1 | 88.2% | 103% | 91.9% | 92.3 | 89.1% | 86.7% | 80.1% | 75.2% | 94.1% | 101% | – | 87.6% | 93.3% | 79.5% | 104% | 95.1% | 59% | 88.9% | 88.4% | 88.5%
CCCCNc1nc(NN2C(=O)c3cccc4cccc(c34)C2=O)nc(-n2cnc3ccccc32)n1 | 85.2% | 98% | 85.8% | 86.9 | 69.3% | 77.4% | 75.6% | 88.3% | 87.4% | 94.1% | 99% | 71.8% | 90.5% | 44.1% | 100% | – | 35.9% | 96.3% | 77.4% | 75.6%
COC(=O)C(Cc1ccccc1)NC(=O)NC(=O)NC(=O)CI (stereo not drawn) | 12% | 50.1% | 98.9% | 126 | 101% | 87.6% | 89.7% | 6.21% (active) | -78.8% (active) | 51.8% | – | 103% | 17.2% | 34.7% | 75.9% | 75.7% | 124% | -50.8% (active) | -30.7% (active) | -69.3% (active)
c1ccc(Nc2cc(-c3cccnc3)[nH]n2)cc1 | 101% | 100% | 52.8% | 77.9 | 84% | 102% | 101% | 102% | 103% | 105% | 112% | 98.1% | 99.3% | 80% | 103% | – | 69% | 106% | 93.6% | 90.1%
COc1ccc(NC(=O)n2nc(/C=C\c3ccc(O)c(OC)c3)cc2/C=C\c2ccc(O)c(OC)c2)cc1 | 13.2% | 31.3% | 32.6% | 38.9 | 26% | 28.4% | 9.04% (active) | 25.5% | 27.6% | 34.5% | 21.4% | 52.4% | 31.4% | 22.7% | 63.8% | – | 82.5% | 11.8% | 12.2% | 38.1%
Cc1ccc(/C=C2\Oc3ccc(O)c(O)c3C2=O)cc1 | 9.23% (active) | 87.8% | 32.5% | 37.9 | 20.2% | 43.3% | 47.3% | 45.3% | 16.9% | 53.6% | 87.6% | 19.7% | 62.8% | 13.5% | 98% | – | 70.2% | 15.6% | 29.6% | 34.4%
c1ccc(-c2nc3sc(-c4ccccc4)cn3n2)cc1 | 91.6% | 90.3% | 84.3% | 88.5 | 93.6% | 63% | 80% | 66.9% | 83.3% | 107% | – | 78.6% | 79.5% | 46.9% | 127% | 85.5% | 86% | 86.8% | 88.6% | 90.8%

— PubChem BioAssay (NCI)
